Reference: PubChem BioAssay AID624330 (Southern Research Specialized Biocontainment Screening …, 2012)
The campaign covered roughly 340,000 compounds. About 2,100 (0.62%) were called active. A selection follows. Entries with a potency or affinity are not part of this list. A number with no mark means an inactive call.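 How the source made its calls: active means first-screen hits whose inhibition reached a set limit at any dose in the follow-up dose series; inconclusive means inhibition above the set first-screen limit but never retested; inactive means the rest.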

These molecules were tested against Rac GTPase-activating protein 1 (Homo sapiens) (UniProt Q9H0H5) (assay: MgcRacGAP GTPase-activating activity inhibitors, confirmation, biochemical, ADP Hunter fluorescence, primary and confirmatory (AID 624330;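 further: fluorescence reports GDP produced by GAP-driven GTP hydrolysis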)). Conditions: MgcRacGAP-stimulated Rac1 GTP hydrolysis, at 30 µM, stronger effect = higher value, GST-tagged Rac1 F28L mutant substrate.
Chain of Rac GTPase-activating protein 1 (Homo sapiens) (Q9H0H5 whole entry, looked up): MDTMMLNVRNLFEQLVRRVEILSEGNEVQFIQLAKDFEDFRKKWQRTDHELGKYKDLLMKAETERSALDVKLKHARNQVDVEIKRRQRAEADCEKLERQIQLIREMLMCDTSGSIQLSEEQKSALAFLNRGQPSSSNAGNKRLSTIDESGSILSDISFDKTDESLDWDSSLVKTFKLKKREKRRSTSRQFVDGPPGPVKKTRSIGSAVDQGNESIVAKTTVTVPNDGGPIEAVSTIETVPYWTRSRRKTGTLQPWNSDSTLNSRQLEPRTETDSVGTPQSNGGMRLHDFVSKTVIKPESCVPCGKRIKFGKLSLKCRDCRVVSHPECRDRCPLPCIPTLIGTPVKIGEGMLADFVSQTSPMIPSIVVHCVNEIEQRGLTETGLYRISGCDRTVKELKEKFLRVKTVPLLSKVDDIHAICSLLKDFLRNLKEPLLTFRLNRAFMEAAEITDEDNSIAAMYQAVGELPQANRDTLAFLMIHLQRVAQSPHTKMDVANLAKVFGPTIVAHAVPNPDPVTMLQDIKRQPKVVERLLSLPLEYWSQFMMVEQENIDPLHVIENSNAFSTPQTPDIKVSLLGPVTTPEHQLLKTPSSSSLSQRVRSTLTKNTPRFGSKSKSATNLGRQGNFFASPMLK
With `CCN(CC)S(=O)(=O)c1cccc(NC(=O)CN(C)C2CCCCC2)c1` the inhibition was -0.2%. `Cc1ccc(NC(=O)CNCC2CCCCC2)cc1S(=O)(=O)N(C)C` gave an inhibition of 28.9%. With `CN(C)S(=O)(=O)c1cccc(NC(=O)CCCC2CCCCC2)c1` the inhibition was 4.27%. `CCN(CC)S(=O)(=O)c1ccc(NC(=O)CNC2CCCCC2)cc1` was tested, and the inhibition was 31.5%. In the case of `COc1ccc(S(=O)(=O)Nc2ccccc2C(=O)N2CCOCC2)cc1OC`, the inhibition is reported as 3.41%. Molecule `COc1ccc(CCNC(=O)C(C)SCC(=O)Nc2ccc(F)cc2)cc1` (stereo not given) has an inhibition of 6.87%. With `Cc1cc([N+](=O)[O-])nn1CC(=O)Nc1nc2ccccc2s1` the inhibition was 6.23%. `COc1ccc(/C(C)=N/NC(=O)c2ccncc2)cc1` showed an inhibition of 4.26%. Molecule `COc1ccc(/C(C)=N/NC(=O)Cc2c(C)nc(C)[nH]c2=O)cc1` has an inhibition of -5.47%. `COc1ccccc1OCC(=O)N/N=C(\C)c1ccc2ccccc2c1` showed an inhibition of 5.4%. `COc1cccc(C(=O)N/N=C(\C)c2ccc(NC(=O)Cc3ccccc3)cc2)c1OC` gave an inhibition of 10.3%. Work on `COc1ccc(/C(C)=N/NC(=O)c2ccncc2)cc1[N+](=O)[O-]` yielded an inhibition of 3.87%. Molecule `COc1cc(C(=O)O)ccc1O` has an inhibition of 9.79%. `C/C(=N\NC(=O)C(O)(c1ccccc1)c1ccccc1)c1ccc(NC(=O)CCCC(=O)O)cc1` was tested, and the inhibition was 7.64%. `COc1ccccc1C(=O)N/N=C(\C)c1ccc(NC(=O)Cc2ccccc2)cc1` gave an inhibition of 7.02%. `Cc1ccccc1N1CCN(C2=NC(=O)/C(=C/c3cn[nH]c3-c3ccccc3)S2)CC1` was tested, and the inhibition was -0.05%. In the case of `CC(=O)N1c2ccc(S(=O)(=O)N3CCCCC3)cc2CC1C(=O)NCc1ccc(N(C)C)cc1` (stereo not given), the inhibition is reported as 3.76%. With `Fc1ccc(CNC(=S)NCc2ccc(F)cc2)cc1` the inhibition was -6.74%. `CCNC(=S)N(Cc1cccs1)Cc1cc2cc(OCC)ccc2[nH]c1=O` gave an inhibition of 9.83%. `COc1ccc(OCCOCCOc2ccc(C)cc2[N+](=O)[O-])cc1` was tested, and the inhibition was 4.97%. `Cc1cnc(C(=O)OC(C(=O)c2c[nH]c3ccccc23)c2ccccc2)cn1` (stereo not given) showed an inhibition of 10%. With `C=C1/C=C(\C)C(C)(O)CC(O)CC(=O)C(O)C(O)C(C)CC(C)OC(=O)/C(C)=C/CC/C=C/C(OC)C(O)CC(C)C1` (stereo not given) the inhibition was 9.68%. Work on `COc1cc(CN2CCCC(CO)(Cc3ccccc3C)C2)cc2c1OCO2` (stereo not given) yielded an inhibition of 1.83%. For `O=C(Nc1cc(Br)ccc1O)c1cc(-c2ccco2)on1`, the inhibition was 8.94%. Molecule `Brc1cccc(OCCN2CCCCC2)c1` has an inhibition of 17.4%. `Brc1ccc(OCCN2CCOCC2)cc1` was tested, and the inhibition was 28.6%. Work on `Clc1cccc(OCCN2CCOCC2)c1` yielded an inhibition of 10.7%. `Brc1ccc(OCCOCCN2CCOCC2)cc1` gave an inhibition of 4.13%. In the case of `COc1cccc(OC)c1C(=O)OCC(=O)N1CCC(Cc2ccccc2)CC1`, the inhibition is reported as -0.57%. Work on `O=C(/C=C/c1cccc([N+](=O)[O-])c1)OCC(=O)N1CCN(C(=O)c2ccco2)CC1` yielded an inhibition of 4.32%. In the case of `COc1cc(/C=C/C(=O)OCC(=O)N2CCCc3ccccc32)ccc1OCC#N`, the inhibition is reported as 6.56%. With `COc1ccc(/C=N/OCC(=O)N2CC3(C)CC2CC(C)(C)C3)cc1OC` (stereo not given) the inhibition was 4.24%. With `CCOC(=O)/C=C/C(=O)OCC(=O)N1CCN(C(=O)c2ccco2)CC1` the inhibition was 8.47%. `COc1cc(/C=C/C(=O)OCC(=O)N2CCCc3ccccc32)ccc1OC(F)F` was tested, and the inhibition was 1.81%. Work on `COc1ccccc1C(=O)OCC(=O)N1CCC(Cc2ccccc2)CC1` yielded an inhibition of 6.97%. In the case of `COc1ccccc1OCC(=O)N1CC2(C)CC1CC(C)(C)C2` (stereo not given), the inhibition is reported as 8.14%. `Cc1ccc(-c2ccc(=O)n(CC(=O)NCCN(CC(C)C)CC(C)C)n2)cc1` gave an inhibition of 8.51%. `O=C1C(CO)C(CO)C(CO)C1CO` (stereo not given) showed an inhibition of -2.59%. Molecule `CNCCCc1[nH]nc(N)c1C#N` has an inhibition of 9.11%. For `CCN(CC(=O)Nc1c(F)cccc1F)C(=O)c1cn2ccccc2n1`, the inhibition was 2.69%. Molecule `Cc1ccn2cc(CCNC(=O)c3ccc(Br)o3)nc2c1` has an inhibition of 13.4%. `O=S(=O)(CCc1nc2ccccc2s1)c1ccc2ccccc2c1` was tested, and the inhibition was 18.8%. For `CCN(CC)S(=O)(=O)c1ccc(NN)nc1`, the inhibition was -5.75%. `COc1cc(/C=C/C(=O)OCC(=O)N2CCCC2)cc(OC)c1OC` showed an inhibition of 4.39%. With `COc1ccc(/C=C/C(=O)OCC(=O)N2CCN(S(=O)(=O)c3ccc(C)cc3C)CC2)cc1OC` the inhibition was -0.78%. In the case of `COc1cc(/C=C/C(=O)OCC(=O)N2CCN(S(=O)(=O)c3ccc(C)cc3C)CC2)ccc1OC(F)F`, the inhibition is reported as 5.89%. With `COc1ccc(/C=C/C(=O)OCC(=O)N2CCCCCC2)cc1OC` the inhibition was 0.54%. `COc1cc(C(=O)O)nc(OC)n1` showed an inhibition of 0.97%. For `CCOC(=O)c1nn(-c2ccc(Cl)cc2)c(=O)c(C#N)c1C`, the inhibition was 5.44%. `O=C(O)CNC(=O)c1ccc(Oc2c(F)c(F)c(Oc3ccc(C(=O)NCC(=O)O)cc3)c(F)c2F)cc1` gave an inhibition of -1.5%. With `N#CCSc1nnc2sc3ccccc3n12` the inhibition was 5.4%. `O=S(=O)(O)c1nnc2sc3ccccc3n12` was tested, and the inhibition was 7.48%. `O=S(=O)(Cc1ccccc1)N1CCN(Cc2ccc3c(c2)OCO3)CC1` gave an inhibition of 4.33%. `Cc1cccc(NC(=O)C2C3C=CC(C4CC34)C2C(=O)O)c1` (stereo not given) was tested, and the inhibition was 10%. With `Cc1nc2ncnn2c(C)c1Cc1cccc(C(F)(F)F)c1` the inhibition was 5.74%. Molecule `CC1Cc2ccccc2N1C(=O)CNc1ccccc1N1CCCCC1` (stereo not given) has an inhibition of -0.46%. In the case of `CCCCNC(=O)N1c2ccccc2CC1C` (stereo not given), the inhibition is reported as 1.84%. `Cc1cc(N2C(=O)C(O)=C(C(=O)c3cc4ccccc4o3)C2c2ccc(Cl)cc2)no1` (stereo not given) showed an inhibition of -5.51%. In the case of `O=[N+]([O-])c1ccccc1NS(=O)(=O)c1ccccc1`, the inhibition is reported as 0.32%. With `Cc1ccc2[nH]ccc(=O)c2c1` the inhibition was 10.1%. Work on `O=c1cc[nH]c2c1ccc1c(=O)cc[nH]c12` yielded an inhibition of 10.4%. Work on `CC1CCC2(CC1)NC(=O)N(CC(=O)N1CC(C)CC(C)C1)C2=O` (stereo not given) yielded an inhibition of 3.96%. `CCc1ccc2c(c1)C(c1ccc([N+](=O)[O-])cc1)=NNC(c1ccc(C)cc1)=N2` gave an inhibition of 11%. With `Cc1ccc(/C=N/Nc2ccc(F)cc2)s1` the inhibition was 8.64%. In the case of `O=C(O)c1cc(N/N=C/c2ccncc2)ccc1Cl`, the inhibition is reported as -1.57%. For `CSc1ccc(/C=N/Nc2ccc(Cl)c(C(=O)O)c2)cc1`, the inhibition was 5.85%. For `Cc1ccc(/C=N/Nc2cccc(C(=O)O)c2)s1`, the inhibition was 27.8%. `CC1=NN(c2ccc(C(=O)OC(C)C)cc2)C(=O)/C1=C\C=C\c1ccco1` was tested, and the inhibition was 3.71%. `CCOC(=O)c1ccc(N2N=C(C)/C(=C/C=C/c3ccco3)C2=O)cc1` gave an inhibition of 3.99%. Work on `O=C1NN(c2ccc(F)cc2)C(=O)/C1=C\C=C\c1ccco1` yielded an inhibition of 8.7%. With `CC1=NN(c2ccc(Cl)c(C(=O)O)c2)C(=O)C1` the inhibition was 14.9%. `O=C(C1=C(O)C(=O)N(CCN2CCOCC2)C1c1cccc(Br)c1)c1cc2ccccc2o1` (stereo not given) showed an inhibition of 4.64%. Work on `C=CCC[C@@H](Cc1ccc(F)cc1)C(=O)OC[C@@H](Cc1c[nH]c2ccccc12)NC(=O)[C@@H](CC=C)CC(=O)N[C@H](CO)Cc1ccccc1` yielded an inhibition of 11.1%. Molecule `CCN(CC)C1CCN(C(=O)c2cc(COc3cccc4cccnc34)on2)C1` (stereo not given) has an inhibition of -5.07%. For `COC(=O)C(NC(C)=O)(Nc1ccc(C)cn1)C(F)(F)F` (stereo not given), the inhibition was -9.84%. With `O=[N+]([O-])c1ccccc1CN1CCN(Cc2ccccn2)CC1` the inhibition was 28.6%. With `COc1cc(CN2CCC(C(=O)NC(C)(C)C)CC2)ccc1OCc1ccccc1` the inhibition was 29.2%. Molecule `CCOC(=O)c1cc(CC)sc1NC(=O)Cc1ccsc1` has an inhibition of 14.6%. `C#Cc1ccc(CN2CCN(CCc3ccccc3)C(CCO)C2)cc1` (stereo not given) gave an inhibition of 5.19%. Molecule `Cc1c(C)c2ccc(OCC(=O)NC3CCN(Cc4ccccc4)CC3)cc2oc1=O` has an inhibition of 4.93%. Molecule `C[C@@H]1CCCCO[C@H](CN(C)C(=O)Nc2ccc(F)cc2)[C@@H](C)CN([C@H](C)CO)C(=O)c2cc(NC(=O)c3ccccc3)ccc2O1` has an inhibition of 5.34%. With `Nc1ccc(N=Nc2ccccc2Cl)c(N)n1` the inhibition was 10.4%. `Nc1ccc(N=Nc2ccccc2)c(N)n1` was tested, and the inhibition was 8.49%. `O=C(O)c1ccccc1N=Nc1ccc(O)cc1` was tested, and the inhibition was 13.8%. Molecule `Oc1ccc(N=Nc2ccc3ccccc3c2)cc1` has an inhibition of 18.5%. `O=C(Nc1cccc(-c2ccccc2)c1)N1CCN(C(=O)Nc2cccc(-c3ccccc3)c2)CC1` gave an inhibition of 14.5%. Work on `Cc1cc(NC(=O)c2ccc(C)o2)no1` yielded an inhibition of 2.09%. In the case of `CCOC(=O)N1CCC(N2Cc3cccc(C(=O)Nc4ccc(N(CC)CC)cc4C)c3C2=O)CC1`, the inhibition is reported as -10.8%. For `COC(=O)CNC(=O)c1nn(-c2cccc(OC)c2)c(=O)c2ccccc12`, the inhibition was 7.12%. In the case of `CCOC(=O)C1CCN(Cc2coc3c(Cl)cc(Cl)cc3c2=O)CC1`, the inhibition is reported as 14.9%. Molecule `O=c1c(CN2CCN(c3cccc(Cl)c3)CC2)coc2c(Cl)cc(Cl)cc12` has an inhibition of 1.43%. For `CCOC(=O)c1cnc2c(cnn2C)c1NCCC(O)C(F)(F)F` (stereo not given), the inhibition was 12.4%. Work on `COc1ccc(CCC(=O)NC2CCCc3ccccc32)cc1OC` (stereo not given) yielded an inhibition of 5.44%. `COc1ccc(NC(=O)c2cc3n(n2)C(C(F)(F)F)CC(c2ccco2)N3)cc1` (stereo not given) was tested, and the inhibition was 14.5%. For `CCOc1ccc(NC(=O)c2cc3n(n2)C(C(F)(F)F)CC(c2ccco2)N3)cc1` (stereo not given), the inhibition was 6.77%.
